Results published in article PMC12431657, “Discovery and mechanistic insights of dibenzoylmethane as a broad spectrum inhibitor of coronavirus” (PLOS Pathogens, 2025).
Like-named read-outs stand apart in the source and are kept apart here. Hit rate of the full screen: of about 3,300 compounds, about 60 (2%) showed an effect of 50% or more. The list comes from a sample in which strong results are over-represented; it also holds similar structures and randomly drawn compounds.

Test system: HCoV-OC43
Parameters: species or system RD; HTS, protection from HCoV-OC43 induced cell death, luminescent cell viability (CellCounting-Lite 2.0), inhibition rate
Details: 24 h post infection, 1 h compound pre-incubation, 10 µM, inhibitor

Compound | OC43 Inhibition rate [%] | OC43 Inhibition rate (OC43 Inhibition rate, 24 h) [%]
C[C@H](CCC(=O)NCCS(=O)(=O)O)[C@H]1CC[C@H]2[C@@H]3C[C@H](O)[C@@H]4C[C@H](O)CC[C@]4(C)[C@H]3CC[C@]12C [Taurohyodeoxycholic acid] | -1.1 | 
COc1cccc(O)c1C(=O)O [2-Hydroxy-6-methoxybenzoic acid] | 0 | 
CCCCCCC/C=C\C(=O)O [(Z)-2-Decenoic acid] | 29.5 | 
CC(C)=CCC1C(=O)C(C(=O)CC(C)C)=C(O)C(O)(CC=C(C)C)C1=O (stereo not drawn) [Humulone] | -1 | 
Oc1ccc(O)c(O)c1 [1,2,4-Trihydroxybenzene] | -0.2 | 
COc1c2c(cc3oc(C)cc(=O)c13)OC(C(C)(C)O[C@@H]1O[C@H](CO)[C@@H](O)[C@H](O)[C@H]1O)C2 (stereo partly drawn) [5-O-Methylvisammioside] | 0.3 | 
C=C(C)[C@H](C)c1cc(/C=C/C(=O)c2ccc(O)cc2)c(OC)cc1O [Licochalcone E] | 55.6 | 
COc1cc(O)ccc1/C=C/C(=O)c1ccc(O)cc1 [Echinatin] | 46.1 | 
COc1c(/C=C/C(=O)c2ccc(O)cc2)ccc(O)c1O [Licochalcone B] | 45.6 | 
O=C1C[C@@H](c2ccc(O[C@@H]3O[C@H](CO)[C@@H](O)[C@H](O)[C@H]3O)cc2)Oc2cc(O[C@@H]3OC[C@](O)(CO)[C@H]3O)ccc21 [Liguiritigenin-7-O-D-apiosyl-4'-O-D-glucoside] | 1.2 | 
CCC(O)C(=O)O (stereo not drawn) [Sodium 2-hydroxybutanoate] | -6 | 
C[C@@H]1CC[C@]2(C(=O)O[C@@H]3O[C@H](CO)[C@@H](O)[C@H](O)[C@H]3O)CC[C@]3(C)C(=CC[C@@H]4[C@@]5(C)C[C@@H](O)[C@H](O)C(C)(C)[C@@H]5CC[C@]43C)[C@@H]2[C@]1(C)O [Rosamultin] | 1 | 
CC(C)=C[C@@H]1CO[C@]23C[C@]4(CO2)[C@H](CC[C@@H]2[C@@]5(C)CC[C@H](O[C@@H]6OC[C@H](O)[C@H](O[C@@H]7O[C@H](COS(=O)(=O)O)[C@@H](O)[C@H](O)[C@H]7O)[C@H]6O[C@@H]6O[C@@H](CO)[C@H](O)[C@H]6O)C(C)(C)[C@@H]5CC[C@]24C)[C@H]3[C@@]1(C)O [Bacopaside I] | 0.8 | 
O=C1NCN(c2ccccc2)C12CCN(CCCOc1ccc(F)cc1)CC2 [Spiramide] | 69.6 | 
CC(=O)O[C@]12CCC(C(=O)O)=CC[C@]13CC[C@H]2[C@@](C)(/C=C/C=C(\C)C(=O)O)OC3=O [Pseudolaric Acid C2] | 3.3 | 
Cn1cncc1C[C@H](N)C(=O)O [3-Methyl-L-histidine] | -5.7 | 
CC[C@@H](C)O [(R)-(-)-2-Butanol] | 0.1 | 
CC(=O)N[C@@H](CCCCN)C(=O)O [Acetyl-L-lysine] | -0.1 | 
COc1cc2c(cc1OC)[C@@H](Cc1ccc(O)c(Oc3cc4c(cc3OC)CCN(C)[C@@H]4Cc3ccc(O)cc3)c1)N(C)CC2 [Liensinine (perchlorate)] |  | 0.4
COc1cc2c(cc1OC)[C@@H](Cc1ccc(O)c(Oc3cc4c(cc3OC)CCN(C)[C@@H]4Cc3ccc(O)cc3)c1)N(C)CC2 [Liensinine (Diperchlorate)] |  | 24.8
COc1cc2c(cc1OC)[C@@H](Cc1ccc(O)c(Oc3cc4c(cc3OC)CCN(C)[C@@H]4Cc3ccc(O)cc3)c1)N(C)CC2 [Liensinine] |  | 54.6
CCCCCCCC/C=C/CCCCCCCC(=O)O [Elaidic acid] | -0.4 | 
O=C(/C=C/c1ccc(O)c(O)c1)O[C@@H]1[C@H](O)C[C@@](O)(C(=O)O)C[C@H]1OC(=O)/C=C/c1ccc(O)c(O)c1 [4,5-Dicaffeoylquinic acid] | -0.7 | 
C=C1[C@H](OC(=O)/C=C(\C)CC)C[C@@H](C(C)C)[C@@H]2[C@@H]([C@@H](C)OC(C)=O)C(=O)C[C@@H]12 [Tussilagone] | 60.7 | 
O=C(/C=C/C=C/c1ccccc1)CCc1ccccc1 [Alnustone] | 1.1 | 
C[C@@H]1O[C@@H](Oc2cc(O)c3c(=O)c(O)c(-c4ccc(O)cc4)oc3c2O)[C@H](O)[C@H](O)[C@H]1O [Rhodionin] | 0.2 | 
CCCCCCCCCCCCCCCCCCCCCCCCCCCC(=O)O [Octacosanoic acid] | -0.6 | 
C[C@@H]1O[C@@H](O[C@H]2[C@H](O[C@H]3CC[C@@]4(C)[C@@H](CC[C@]5(C)[C@@H]4CC=C4[C@@H]6CC(C)(C)CC[C@]6(C(=O)O[C@@H]6O[C@H](CO[C@@H]7O[C@H](CO)[C@@H](O)[C@H](O)[C@H]7O)[C@@H](O)[C@H](O)[C@H]6O)CC[C@]45C)[C@]3(C)CO)OC[C@H](O)[C@@H]2O)[C@H](O)[C@H](O[C@@H]2O[C@H](CO)[C@@H](O)[C@H](O)[C@H]2O)[C@H]1O [Macranthoidin A] | -0.3 | 
C[C@@H]1O[C@@H](O[C@H]2[C@H](OC(=O)[C@]34CCC(C)(C)C[C@H]3C3=CC[C@@H]5[C@@]6(C)C[C@H](O)[C@@H]7O[C@@H]8O[C@H](CO)[C@@H](O)[C@H](O)[C@H]8O[C@@H]8OC[C@H](O)[C@H](O)[C@H]8OC(=O)C[C@@](C)(O)CC(=O)OC[C@@]7(C)[C@@H]6CC[C@@]5(C)[C@]3(C)CC4)OC[C@H](O)[C@@H]2O)[C@H](O)[C@H](O[C@@H]2OC[C@@H](O)[C@H](O)[C@H]2O)[C@H]1O [Tubeimoside I] | 57.2 | 
C[C@@H]1O[C@H]2O[C@H]3[C@@H](OC[C@H](O)[C@@H]3O)OC(=O)[C@]34CCC(C)(C)C[C@H]3C3=CC[C@@H]5[C@@]6(C)C[C@H](O)[C@H](O[C@@H]7O[C@H](CO)[C@@H](O)[C@H](O)[C@H]7O[C@@H]7OC[C@H](OC(=O)C[C@](C)(O)CC(=O)O[C@@H]1[C@@H](O[C@@H]1OC[C@@H](O)[C@H](O)[C@H]1O)[C@H]2O)[C@H](O)[C@H]7O)[C@@](C)(CO)[C@@H]6CC[C@@]5(C)[C@]3(C)C[C@H]4O [Tubeimoside II] | -2.8 | 
